From ChEMBL document CHEMBL3988442, “University of Dundee, Small-Polar-MMV Screening Library” (2021)
For some assays here: Entries with a potency or affinity are not part of this list.

Key:
Set-up in all cases: scale not given: direction of the effect not stated beside the values
[1] = target: Protein translocase subunit SecA (Escherichia coli (strain K12)) (UniProt P10408); experiment: Assay to Identify E. coli SecA ATPase Inhibitors; format: functional; settings: 30 µM
[2] = target: T1, Ubiquitin-activating enzyme e1, putative (Leishmania donovani (strain BPK282A1)) (UniProt E9BSI1); experiment: Leishmania donovani Ubiquitin Activating Enzyme (LdE1); format: functional; settings: 30 µM
T1 sequence (whole entry): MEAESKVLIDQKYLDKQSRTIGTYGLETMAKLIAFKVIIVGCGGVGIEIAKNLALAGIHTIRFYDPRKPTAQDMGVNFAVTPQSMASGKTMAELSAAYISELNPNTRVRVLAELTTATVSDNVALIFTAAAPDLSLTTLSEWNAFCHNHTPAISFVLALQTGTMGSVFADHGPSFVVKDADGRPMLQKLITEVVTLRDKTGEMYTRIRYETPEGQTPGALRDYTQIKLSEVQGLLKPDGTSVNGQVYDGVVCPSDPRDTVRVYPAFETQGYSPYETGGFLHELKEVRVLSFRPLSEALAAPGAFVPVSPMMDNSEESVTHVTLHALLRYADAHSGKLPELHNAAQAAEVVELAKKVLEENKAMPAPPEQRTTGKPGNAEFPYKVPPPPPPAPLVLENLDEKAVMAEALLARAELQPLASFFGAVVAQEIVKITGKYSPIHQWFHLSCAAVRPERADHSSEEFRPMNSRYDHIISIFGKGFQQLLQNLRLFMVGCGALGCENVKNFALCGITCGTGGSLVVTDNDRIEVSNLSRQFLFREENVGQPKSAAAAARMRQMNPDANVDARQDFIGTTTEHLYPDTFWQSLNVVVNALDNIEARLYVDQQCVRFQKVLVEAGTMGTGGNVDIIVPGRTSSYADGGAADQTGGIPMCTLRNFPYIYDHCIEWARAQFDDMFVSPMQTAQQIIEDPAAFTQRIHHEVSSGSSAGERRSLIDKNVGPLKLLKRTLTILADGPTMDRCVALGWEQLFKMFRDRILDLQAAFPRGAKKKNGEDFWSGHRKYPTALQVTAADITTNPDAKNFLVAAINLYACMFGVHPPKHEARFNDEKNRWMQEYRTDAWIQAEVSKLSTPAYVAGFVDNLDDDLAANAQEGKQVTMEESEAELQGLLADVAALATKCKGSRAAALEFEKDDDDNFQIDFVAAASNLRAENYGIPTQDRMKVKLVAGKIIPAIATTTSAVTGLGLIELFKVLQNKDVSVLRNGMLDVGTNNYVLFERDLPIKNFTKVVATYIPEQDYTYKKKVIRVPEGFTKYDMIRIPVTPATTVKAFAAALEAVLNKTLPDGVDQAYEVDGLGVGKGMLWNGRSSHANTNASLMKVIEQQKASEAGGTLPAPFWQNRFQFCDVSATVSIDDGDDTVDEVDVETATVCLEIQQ

[3] = target: AMP-activated protein kinase, AMPK (Homo sapiens) (UniProt P54646+O43741+P54619+Q9UGJ0+Q9Y478+Q13131+Q9UGI9); experiment: AMP-dependent Kinase enzyme assay. An in vitro enzyme assay that detects ADP turnover that is directly proportional to AMPK activity. This uses naive AMPK that is activated during the assay with MK-8722; format: functional; settings: 30 µM
[4] = target: Sialic acid-binding Ig-like lectin 9 (Homo sapiens) (UniProt Q9Y336); experiment: Hs-Siglec9 ALPHAscreen SOP 20170721; settings: 10 µM
Chain of Sialic acid-binding Ig-like lectin 9 (Homo sapiens) (Q9Y336 whole entry): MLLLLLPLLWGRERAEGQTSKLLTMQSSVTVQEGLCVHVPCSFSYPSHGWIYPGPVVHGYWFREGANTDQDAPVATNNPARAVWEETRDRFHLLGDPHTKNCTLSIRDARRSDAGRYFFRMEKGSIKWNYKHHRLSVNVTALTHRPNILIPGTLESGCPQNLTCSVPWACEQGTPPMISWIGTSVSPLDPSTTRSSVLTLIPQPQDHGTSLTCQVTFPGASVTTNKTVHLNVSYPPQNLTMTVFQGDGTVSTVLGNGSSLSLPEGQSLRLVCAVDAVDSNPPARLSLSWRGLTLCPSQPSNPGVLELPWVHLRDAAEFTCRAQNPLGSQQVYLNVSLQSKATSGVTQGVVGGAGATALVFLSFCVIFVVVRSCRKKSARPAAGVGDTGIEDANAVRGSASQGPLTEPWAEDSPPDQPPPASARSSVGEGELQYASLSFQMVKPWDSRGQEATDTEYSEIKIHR

Trypanosoma cruzi = experiment: Trypanosoma cruzi phosphomannomutase and mannose-1-phosphate guanylyltransferase assay; format: functional; settings: 10 µM
[5] = target: T2, Arginase-2, mitochondrial (Homo sapiens) (UniProt P78540); experiment: in vitro enzyme assay to detect the production of urea directly proportional to the activity of Arginase II; format: functional; settings: 33.3 µM; note: in the data most compounds retested in dose-response had high values
T2 sequence (whole entry): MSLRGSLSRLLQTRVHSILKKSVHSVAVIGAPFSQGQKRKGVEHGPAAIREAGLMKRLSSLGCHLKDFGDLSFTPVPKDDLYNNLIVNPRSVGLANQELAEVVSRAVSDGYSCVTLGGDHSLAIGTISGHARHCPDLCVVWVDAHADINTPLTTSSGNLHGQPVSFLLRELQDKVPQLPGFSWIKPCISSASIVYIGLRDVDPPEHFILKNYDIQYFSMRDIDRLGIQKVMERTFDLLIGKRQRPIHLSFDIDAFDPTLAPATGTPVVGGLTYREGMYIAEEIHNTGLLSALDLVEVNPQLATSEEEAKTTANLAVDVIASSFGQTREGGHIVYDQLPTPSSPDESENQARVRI

[6] = target: T3, Proteasome subunit beta (Trypanosoma cruzi) (UniProt O96673); experiment: Trypanosoma cruzi proteasome chymotrypsin-like activity (TcProtChymo) assay.; note: in the data most compounds retested in dose-response had high values; format: functional; settings: 9.37 µM
T3 sequence (whole entry): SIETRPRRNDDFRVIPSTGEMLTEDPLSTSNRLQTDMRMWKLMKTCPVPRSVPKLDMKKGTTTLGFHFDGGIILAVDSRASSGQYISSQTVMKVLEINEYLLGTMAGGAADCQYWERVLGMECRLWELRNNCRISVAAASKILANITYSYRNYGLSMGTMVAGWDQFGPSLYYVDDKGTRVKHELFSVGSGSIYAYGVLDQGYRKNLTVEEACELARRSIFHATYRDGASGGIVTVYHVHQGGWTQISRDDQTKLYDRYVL

Homo sapiens = organism: Homo sapiens; experiment: To identify inhibition of the IFN signalling (Jak-Stat) pathway via expression of an eGFP reporter gene under the control of an IFN-stimulated response element (ISRE) containing MxA promoter.; format: functional; settings: 30 µM
[7] = target: T4, Tyrosyl-tRNA synthetase, putative (Trypanosoma cruzi (strain CL Brener)) (UniProt Q4DSP6); experiment: Trypanosoma cruzi tyrosyl tRNA synthetase (TcYRS) _High Tyrosine SOP; format: functional; settings: 30 µM; note: in the data most compounds retested in dose-response had high values
T4 sequence (whole entry): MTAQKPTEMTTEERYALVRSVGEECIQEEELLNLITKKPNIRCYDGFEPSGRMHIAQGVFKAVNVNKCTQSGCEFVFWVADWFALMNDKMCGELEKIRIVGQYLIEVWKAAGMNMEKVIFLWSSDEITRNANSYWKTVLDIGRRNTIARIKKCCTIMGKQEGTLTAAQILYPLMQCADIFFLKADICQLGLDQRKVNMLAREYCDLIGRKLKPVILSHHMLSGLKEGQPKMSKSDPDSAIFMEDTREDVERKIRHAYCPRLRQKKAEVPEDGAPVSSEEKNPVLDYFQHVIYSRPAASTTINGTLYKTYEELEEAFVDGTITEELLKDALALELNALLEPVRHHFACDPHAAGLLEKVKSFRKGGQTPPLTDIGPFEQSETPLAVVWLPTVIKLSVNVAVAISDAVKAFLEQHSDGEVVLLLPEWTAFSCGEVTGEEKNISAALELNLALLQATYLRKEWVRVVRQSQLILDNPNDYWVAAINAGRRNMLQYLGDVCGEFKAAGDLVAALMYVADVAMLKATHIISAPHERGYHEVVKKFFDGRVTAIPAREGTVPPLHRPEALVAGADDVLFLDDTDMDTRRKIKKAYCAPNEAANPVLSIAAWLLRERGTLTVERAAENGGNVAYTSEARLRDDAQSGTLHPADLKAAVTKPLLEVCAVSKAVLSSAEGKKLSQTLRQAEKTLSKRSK

[8] = target: T4, Tyrosyl-tRNA synthetase, putative (Trypanosoma cruzi (strain CL Brener)); experiment: Trypanosoma cruzi tyrosyl tRNA synthetase (TcYRS) SOP; format: functional; settings: 30 µM
[9] = target: Chromo domain-containing protein 1 (Saccharomyces cerevisiae (strain ATCC 204508 / S288c) (Baker's yeast)) (UniProt P32657); experiment: ScCHD-1 Enzyme Inhibition Assay; format: functional; settings: 30 µM; note: in the data most compounds retested in dose-response had high values
Chain of Chromo domain-containing protein 1 (Saccharomyces cerevisiae (strain ATCC 204508 / S288c) (Baker's yeast)) (P32657 whole entry, the tested form may be a part): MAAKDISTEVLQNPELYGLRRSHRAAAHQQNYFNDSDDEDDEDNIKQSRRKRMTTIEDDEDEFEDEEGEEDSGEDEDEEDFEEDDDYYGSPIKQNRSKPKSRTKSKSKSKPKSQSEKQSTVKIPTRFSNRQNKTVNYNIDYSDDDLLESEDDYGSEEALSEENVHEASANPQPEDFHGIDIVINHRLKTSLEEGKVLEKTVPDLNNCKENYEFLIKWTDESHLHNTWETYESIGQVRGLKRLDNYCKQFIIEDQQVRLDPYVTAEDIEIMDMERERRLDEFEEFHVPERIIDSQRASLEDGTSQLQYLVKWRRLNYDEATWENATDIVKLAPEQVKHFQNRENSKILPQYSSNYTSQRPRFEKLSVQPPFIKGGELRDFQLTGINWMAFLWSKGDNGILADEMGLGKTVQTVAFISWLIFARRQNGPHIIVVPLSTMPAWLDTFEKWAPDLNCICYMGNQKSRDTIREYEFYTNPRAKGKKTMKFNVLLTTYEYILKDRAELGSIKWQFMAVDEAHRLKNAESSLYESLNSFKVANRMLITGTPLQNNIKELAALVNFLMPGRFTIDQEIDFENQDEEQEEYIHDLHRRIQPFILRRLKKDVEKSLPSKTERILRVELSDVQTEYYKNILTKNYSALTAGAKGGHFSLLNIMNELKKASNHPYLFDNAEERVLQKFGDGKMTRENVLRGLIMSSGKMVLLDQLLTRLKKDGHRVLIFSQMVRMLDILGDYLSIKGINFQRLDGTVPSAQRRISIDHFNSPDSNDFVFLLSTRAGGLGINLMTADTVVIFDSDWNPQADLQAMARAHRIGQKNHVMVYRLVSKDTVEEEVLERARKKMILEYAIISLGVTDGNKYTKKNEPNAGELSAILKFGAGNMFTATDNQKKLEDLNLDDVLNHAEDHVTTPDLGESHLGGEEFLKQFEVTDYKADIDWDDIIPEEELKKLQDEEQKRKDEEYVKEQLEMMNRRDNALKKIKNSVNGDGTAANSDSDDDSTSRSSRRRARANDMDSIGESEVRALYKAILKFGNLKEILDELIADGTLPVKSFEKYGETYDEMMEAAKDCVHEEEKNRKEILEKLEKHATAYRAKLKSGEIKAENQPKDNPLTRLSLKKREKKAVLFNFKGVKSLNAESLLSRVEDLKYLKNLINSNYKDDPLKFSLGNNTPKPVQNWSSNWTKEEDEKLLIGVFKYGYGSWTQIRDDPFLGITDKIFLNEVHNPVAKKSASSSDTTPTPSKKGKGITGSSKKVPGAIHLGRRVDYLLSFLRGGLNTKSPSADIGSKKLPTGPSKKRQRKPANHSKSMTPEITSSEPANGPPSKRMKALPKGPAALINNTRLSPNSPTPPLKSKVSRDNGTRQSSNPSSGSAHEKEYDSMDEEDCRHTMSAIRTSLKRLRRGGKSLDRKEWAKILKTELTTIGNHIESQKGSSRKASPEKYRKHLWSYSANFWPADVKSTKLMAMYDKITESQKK

Chain of Protein translocase subunit SecA (Escherichia coli (strain K12)) (P10408 whole entry): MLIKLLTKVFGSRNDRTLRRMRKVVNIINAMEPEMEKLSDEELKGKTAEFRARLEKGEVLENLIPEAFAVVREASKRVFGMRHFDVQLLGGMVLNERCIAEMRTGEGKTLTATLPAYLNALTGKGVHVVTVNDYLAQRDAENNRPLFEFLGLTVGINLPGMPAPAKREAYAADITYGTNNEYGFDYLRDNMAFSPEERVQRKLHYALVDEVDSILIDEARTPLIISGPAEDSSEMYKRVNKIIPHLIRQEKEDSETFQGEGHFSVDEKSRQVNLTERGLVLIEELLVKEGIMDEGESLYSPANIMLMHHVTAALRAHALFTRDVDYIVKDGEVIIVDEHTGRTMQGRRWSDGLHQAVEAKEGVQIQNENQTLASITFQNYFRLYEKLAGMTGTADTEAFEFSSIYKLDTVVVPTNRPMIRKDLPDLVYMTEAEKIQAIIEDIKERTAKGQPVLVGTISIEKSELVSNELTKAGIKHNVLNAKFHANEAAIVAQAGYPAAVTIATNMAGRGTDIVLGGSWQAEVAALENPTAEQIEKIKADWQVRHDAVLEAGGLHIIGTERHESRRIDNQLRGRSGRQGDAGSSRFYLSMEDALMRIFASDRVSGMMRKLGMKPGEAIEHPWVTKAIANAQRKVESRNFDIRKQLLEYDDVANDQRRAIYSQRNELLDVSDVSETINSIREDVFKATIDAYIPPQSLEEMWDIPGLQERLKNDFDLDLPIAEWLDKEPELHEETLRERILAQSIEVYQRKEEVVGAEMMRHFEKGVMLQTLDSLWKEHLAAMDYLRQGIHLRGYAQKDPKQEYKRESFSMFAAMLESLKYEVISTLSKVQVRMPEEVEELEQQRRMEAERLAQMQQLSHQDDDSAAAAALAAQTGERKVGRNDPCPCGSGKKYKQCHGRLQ

SMILES	Percent Effect [1]	Percent Effect [2]	Percent Effect [3]	Percent Effect [4]	Percent Effect (Trypanosoma cruzi)	Percent Effect [5]	Percent Effect [6]	Percent Effect (Homo sapiens)	Percent Effect [7]	Percent Effect [8]	Percent Effect [9]
CC(C)(C)OC(=O)N1CCCc2ccc(NCc3ncc[nH]3)cc21	-8.07%	2.6%	1.02%	4.72%	-4.03%	-11%	4.66%	7.74%	1.07%	-3.7%	-0.00165%
COc1cc(CN(C)C(=O)NCCC2CCCO2)ccc1SC (stereo not given)	-3%	8.11%	-5.1%	2.6%	0.781%	0.833%	10.1%	-25.6%	-13.9%	3.66%	-5.8%
O=C(Nc1nccs1)N(CCO)Cc1ccsc1	-1.95%	13.2%	-2.9%	-1.76%	5.08%	-2.3%	11.5%	-0.668%	8.33%	29.3%	-13.6%
CCN(C)c1ncnc2c1CCN(C(=O)c1ccno1)CC2	-6.78%	13.3%	0.989%	3.39%	-4.05%	-46.4%	5.81%	-5.04%	4.17%	7.5%	-5.33%
Cc1cc(-c2cnc(NC3CC3)nc2-c2ccc(C)o2)on1	-1.85%	13.3%	55.8%	7.93%	3.54%	-0.233%	2.56%	20.4%	2.13%	14.1%	-7.02%
CC(=O)c1cn(CC(=O)NC(C(=O)O)C(C)C)c2ccccc12 (stereo not given)	-5.18%	-2.67%	1.25%	-4.07%	-3.99%	-1.04%	8.72%	-13.9%	1.64%	1.24%	3.17%
COc1ccc(-c2nccnc2C2CCN(C(C)=O)CC2)cc1	-3.54%	25.7%	-4.6%	-7.08%	0.395%	-3.48%	11.7%	8.34%	1.07%	9.09%	-9.8%
CSc1ncccc1C(=O)NCc1ccc(CS(=O)(=O)NC(C)C)cc1	-2.86%	13.9%	2.75%	-0.901%	-1.74%	3.23%	15.4%	21.4%	2.08%	2.53%	-26.4%
CCC(=O)N1CCC(c2nnc(Cn3cccn3)n2C2CC2)CC1	-5.96%	18.1%	-4.09%	12.6%	2.23%	-0.442%	8.07%	-1.41%	4.21%	12.8%	-0.227%
Cc1cnn(C2CCCN(C(=O)c3cc(C)sc3C)C2)c1 (stereo not given)	2.61%	7.89%	4.46%	-9.37%	-4.97%	1.18%	18.7%	-4.44%	5.32%	7.79%	-5.57%
